From PubChem
Rows were chosen to be rich in hits. Some 27% of all compounds tested hit in one or more screens of this group.
CYP2C19 inh: blocks human cytochrome P450 2C19 | inhibition, % at 5 µM | CYP2C19 Supersomes, luciferin-H EGE luminescence, 30 min | AID 778 | P33261 | 96,000 compounds, 21% hits;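 active means CYP2C19 inhibition above a set limit at 5 µM in the primary screen, cut at about 50% in these data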
Target sequence (P33261 whole entry, looked up): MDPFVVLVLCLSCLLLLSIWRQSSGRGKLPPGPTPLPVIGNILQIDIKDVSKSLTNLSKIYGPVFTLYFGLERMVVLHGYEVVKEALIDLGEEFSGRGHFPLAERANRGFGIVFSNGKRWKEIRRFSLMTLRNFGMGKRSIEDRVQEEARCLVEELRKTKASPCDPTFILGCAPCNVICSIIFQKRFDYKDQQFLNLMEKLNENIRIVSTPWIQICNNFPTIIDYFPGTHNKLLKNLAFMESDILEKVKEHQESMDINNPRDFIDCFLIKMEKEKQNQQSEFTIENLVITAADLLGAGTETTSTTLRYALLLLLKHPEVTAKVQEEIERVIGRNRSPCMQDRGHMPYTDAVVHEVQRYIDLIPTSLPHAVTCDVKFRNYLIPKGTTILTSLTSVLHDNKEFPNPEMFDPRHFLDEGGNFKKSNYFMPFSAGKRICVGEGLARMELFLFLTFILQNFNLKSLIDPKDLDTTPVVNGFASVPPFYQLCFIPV
CYP2C9 inhib: blocks human cytochrome P450 2C9; 96,000 compounds, 20% hits; CYP2C9 Supersomes, luciferin-H conversion, luminescence; inhibition, % at 5 µM;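 active means blocking of liver enzyme CYP2C9 beyond about 50% at 5 µM, limit read from the data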
CYP2C9 act: CYP2C9 (human) activation. activation factor at 5 µM. AID 1024. P11712. recombinant CYP2C9, luciferin-H conversion, luminescence; hits give high values; factor 1 = untreated enzyme, 0 = blocked. 96,000 compounds, 1.4% hits;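 active means activation factor of 2 or more for CYP2C9 at a 5 µM dose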
sEH inh: inhibitors of human soluble epoxide hydrolase. AID 707. P34913. recombinant human sEH enzymatic activity assay. inhibition, % at 2 µM. 91,000 compounds, 0.34% hits; in the data active means inhibition above about 80%
CYP2C19 act: increases human CYP2C19 enzyme activity; 96,000 tested, under 10 active; AID 1025; recombinant CYP2C19, luciferin-H EGE luminescence; hits give high values; 0 = fully inhibited enzyme, 1 = untreated enzyme; P33261; activation factor at 5 µM;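 active means activation factor of at least 2 at 5 µM in the primary screen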
sEH act: increases human soluble epoxide hydrolase activity | purified human sEH enzymatic activity, activator screen | activation, % at 2 µM | 91,000 compounds, 0.04% hits | AID 717; in the data active means activation above about 37%
A number is an active result; – = inactive; · = not tested or not shown.

SMILES | CYP2C19 inh | CYP2C9 inhib | CYP2C9 act | sEH inh | CYP2C19 act | sEH act
COc1cc(S(=O)(=O)NCc2cccnc2)c(OC)cc1Br | – | – | – | – | – | –
CCCCC(=O)NC(c1ccco1)c1c(O)ccc2ccccc12 (stereo unspecified) | – | 70 | – | – | – | –
COc1ccc(Cl)cc1NC(=O)NCCCl | – | – | – | – | – | –
CCOC(=O)C1=C(C)NC(C)=C(C(=O)OCC)C1C(=O)OCC(=O)NC(C)C | 84 | 85 | – | – | – | –
CCOC(=O)CNC(=O)COc1ccc(Cl)cc1Br | – | – | – | – | – | –
COc1ccccc1CN(CC(=O)NCc1ccco1)C(=O)CNS(=O)(=O)c1ccccc1 | – | – | – | · | – | ·
O=C(CSC1=NS(=O)(=O)c2ccccc21)Nc1ccccc1 | 52.6 | – | – | – | – | –
C=CC1C(N2CCOCC2)C(C)(C)S1(=O)=O (stereo unspecified) | – | – | – | · | – | ·
CCOc1ccc(C(=O)Nc2ccc3c(c2)OCO3)cc1OCC | – | – | – | – | – | –
Cc1ccc(Cl)cc1N1CCN(C(=O)C2CCN(c3nnc(-n4cccc4)s3)CC2)CC1 | – | 85 | – | · | – | ·
CCOC(=O)N1CCC(NC(=O)Cn2c3ccccc3c3cn[nH]c(=O)c32)CC1 | – | – | – | · | – | ·
CC(=O)Oc1ccc(NC(=O)CSc2ccccc2)cc1 | 69.3 | 53.1 | – | – | – | –
COCc1c(C)cc(C)c(/C=N/O)c1C | – | – | – | · | – | ·
CCN(CC)S(=O)(=O)c1ccc(Br)c(OC)c1 | 81.7 | – | – | – | – | –
COc1ccccc1OCCCc1c(C)n[nH]c1C | 67 | – | – | – | – | –
O=C(c1ccc(C#Cc2ccccc2)o1)N1CCN(c2ccccn2)CC1 | – | 56 | – | – | – | –
CCOc1cccc(NCc2cc3c(C(C)(C)C)nn(-c4ccccc4)c3[nH]c2=O)c1 | – | 74.7 | – | – | – | –
CCN(CCNC(=O)c1ccc2nc(-c3ccccc3NC(C)=O)c(=O)[nH]c2c1)c1ccccc1 | – | – | – | · | – | ·
Cc1cccc(-n2ncc3c(NCc4ccccc4)ncnc32)c1 | – | – | – | · | – | ·
N=c1c(C(=O)NCc2ccccc2)cc2c(=O)n3ccccc3nc2n1Cc1ccco1 | – | – | – | – | – | –
Cc1ccc(-n2c(SCc3cc(=O)n4ccsc4n3)nnc2-c2cccnc2)c(C)c1 | – | – | – | – | – | –
Cc1ccc(CC(=O)Nc2ccccc2N2CCOCC2)cc1C | – | 83.2 | – | – | – | –
C=CCOC(=O)C1=C(C)NC(=O)NC1/C=C/c1ccccc1 (stereo unspecified) | – | – | – | – | – | –
CC1CCN(C2=NC(=O)/C(=C/c3cn(-c4ccccc4)nc3-c3cccc(S(=O)(=O)N(C)C)c3)S2)CC1 | – | 55.8 | – | · | – | ·
Cc1nc(-c2ccccc2)cs1 | – | – | – | – | – | –
SMILES | CYP2C19 inh | CYP2C9 inhib | CYP2C9 act | sEH inh | CYP2C19 act | sEH act
CCCC(=O)Nc1nc(C)c(-c2csc(Nc3ccccc3OC)n2)s1 | – | 66 | – | – | – | –
CCCCC(CC)C1OCC(CN2CCCC2)O1 (stereo unspecified) | – | – | – | – | – | –
CCc1ccc2nc(SCC(=O)N3CC(=O)Nc4ccccc43)c(C#N)cc2c1 | · | · | · | – | · | –
CC(O)c1c(OCc2ccccc2)ncnc1OCc1ccccc1 (stereo unspecified) | – | – | – | – | – | –
COc1cc2cc(CN(C(=O)NC3CCCCC3)C3CCCC3)c(=O)[nH]c2cc1OC | – | – | – | – | – | –
O=C(NCCCN1CCOCC1)c1ccc(Cl)c(S(=O)(=O)N2CCCCCC2)c1 | – | – | – | – | – | –
N#Cc1ccc(CSc2nnc(Nc3ccccc3)s2)cc1 | – | – | – | – | – | –
CCOC(=O)c1[nH]c(C)c(C(=O)OCC(=O)N2CCCCC2C)c1C (stereo unspecified) | – | 71.7 | – | – | – | –
COC(=O)c1c(NC(=O)c2ccco2)sc2c1C(C(=O)OC)CC2 (stereo unspecified) | – | 62 | – | – | – | –
Cc1ccc(NC(=O)C2COc3ccccc3O2)nc1 (stereo unspecified) | 90 | – | – | – | – | –
Cn1c(-c2ccc[nH]c2=O)nc2cc(Cl)ccc21 | · | · | · | – | · | –
O=C(NCCN1CCC(Cc2ccccc2)CC1)C1CCCN(S(=O)(=O)c2cnc[nH]2)C1 (stereo unspecified) | – | – | – | – | – | –
CCC1C(=O)Nc2nc(-c3ccccc3)c(-c3ccccc3)n2N=C1C (stereo unspecified) | – | – | – | – | – | –
NS(=O)(=O)c1ccc(CCNC(=O)c2ccc(S(=O)(=O)N3CCCCC3)cc2)cc1 | – | 61 | – | – | – | –
C=CCNC(=S)NNC(=O)c1ccccc1 | – | – | – | – | – | –
Cc1ccc(/C=C/C2=Cc3c(sc(NC(=O)CSc4n[nH]c(N)n4)c3C#N)C(C)(C)C2)o1 | – | 91 | – | – | – | –
CCCN1C(=O)C(O)(CC(=O)c2cccc(OC)c2)c2ccccc21 (stereo unspecified) | 87 | – | – | – | – | –
COc1ccccc1C/C(N)=N/OC(=O)COc1ccc2ccccc2c1 | – | – | – | – | – | –
Cc1ccc(C(C(=O)NCC2CCCO2)N(Cc2ccccc2F)C(=O)Cn2nnc(-c3cccs3)n2)cc1 (stereo unspecified) | – | 52.5 | – | – | – | –
COc1cccc(NC(=O)CN2CCC(C)CC2)c1 | 90 | 54 | – | – | – | –
Cc1ccc(C(C(=O)NC(C)(C)C)N(Cc2cccs2)C(=O)c2csnn2)cc1 (stereo unspecified) | · | · | · | – | · | –
CC(C)C(OC(=O)c1nsc(Cl)c1Cl)C(=O)NCc1ccc2c(c1)OCO2 (stereo unspecified) | – | 65.4 | – | – | – | –
O=S(=O)(c1cccs1)N1CN(Cc2cccs2)c2nc3ccccc3nc21 | 93 | 79 | – | – | – | –
CC(=O)C1=C(C)NC(SCC(=O)c2cc(Cl)ccc2Cl)=C(C#N)C1c1ccco1 (stereo unspecified) | 100 | 100 | – | · | – | ·
CCOCCCN1CC(C(=O)NCCc2ccc(C)cc2)CC1=O (stereo unspecified) | – | – | – | – | – | –
SMILES | CYP2C19 inh | CYP2C9 inhib | CYP2C9 act | sEH inh | CYP2C19 act | sEH act
O=C(NCC(c1cccnc1)N1CCN(c2ccccc2F)CC1)c1ccccc1 (stereo unspecified) | 52 | – | – | · | – | ·
COCCNC(=O)c1ccc(NS(=O)(=O)c2cc(C)ccc2C)cc1 | – | – | – | – | – | –
Cc1cc(=O)oc2ccc(OCC(=O)N3CCC(C)CC3)cc12 | 55 | – | – | – | – | –
COc1ccc2cc(C(c3nnnn3Cc3ccccc3)N3CCCCCC3)c(=O)[nH]c2c1 (stereo unspecified) | 70 | 70 | – | – | – | –
NC(N)=Nc1nc(CCN2C(=O)c3ccccc3C2=O)cs1 | 55 | – | – | – | – | –
COc1ccccc1-c1cc(C(=O)NCc2ccc(F)cc2)no1 | – | – | 3 | · | – | ·
Cc1nc2sc(C(c3cccc(F)c3)N3CC(C)OC(C)C3)c(O)n2n1 (stereo unspecified) | – | – | – | – | – | –
COc1cc(C(=O)N/N=C\c2ccccc2)c([N+](=O)[O-])c(OC)c1OC | · | · | · | – | · | –
Cc1ccc(C)c(C2=CSC3=NCCN23)c1 | 52.1 | – | – | – | – | –
Cn1c(=O)oc2cc(S(=O)(=O)N3CCCC(C(=O)Nc4ccccn4)C3)ccc21 (stereo unspecified) | – | – | – | – | – | –
O=C(OCC(=O)N1CCN(C(=O)c2ccco2)CC1)c1cc(-c2ccc(Cl)c(Cl)c2Cl)nc2ccccc12 | – | 69 | – | – | – | –
